# Inconclusive results are not listed. Where a call stands in place of a potency, no number is given. Calls of active or inactive are those of the source. The call rests on the fitted dose curve; in most records, active means well fitted cell-killing curve with a large enough effect; inconclusive means small, poorly fitted or top-dose-only effect, or effect the other way; inactive means flat fitted curve, though single readings scatter.
# Test: Cell viability assay in S16 Pmp22-HiBiT cells - Confirmatory screen
# Conditions: S16 Schwann Pmp22-HiBiT viability, CellTiter-Glo, 24 h; series mostly up to 27.9 µM
# Source text: Assay Provider: Jim Inglese Ph.D. National Center for Advancing Translational Science, National Institutes of Health, Rockville, MD CMT is a heterogeneous group of neurological disorders that affect approximately 1 in 2,500 people. In particular, the most common form of CMT, CMT1A is genetically linked to the duplication of the PMP22 gene which leads to Schwann cell overexpression, thus manifesting itself as a typical case of dose-sensitive diseases. To identify small molecule compounds that can mediate the expression of PMP22 we developed a phenotypic assay screening strategy by utilizing genome editing techniques to construct Schwann cell lines containing novel reporter technology to monitor the transcriptional or translational regulation of PMP22. For high sensitivity we use a bioluminescent reporter system embedded in the 3' UTR of the PMP22 gene (S16(c9) Pmp22-F2sN) to identify compounds that inhibit gene expression. […] We can further discriminate the effect of all transcriptionally active molecules on PMP22 translation or stability with an assay that incorporates a short NLuc peptide (HiBiT) at the C-terminus of expressed PMP22 (S16(f8) PMP22-HiBiT) allowing alpha complementation and luminescence detection of membrane-associated PMP22 protein. These assays were screened against the NCATS Sytravon Library Collection. Miniaturization of these assays to 1536-well plate format for quantitative high throughput screening (qHTS) yielded rich data sets immediately from the qHTS assay (S16(c9) Pmp22-F2sN), when compared with data from a cell viability assay (Cell TiterGlo) to identify compounds that decreased the output signals through cellular toxicity to streamline the selection process of actives for subsequent characterization using the HiBiT assay (S16(f8) PMP22-HiBiT).
# Cell viability assay in S16 Pmp22-HiBiT cells PROTOCOL TABLE (format as described by Inglese J, Shamu CE and Guy RK. 2007) SEQUENCE No. (e.g., 1, 2, 3, etc.); PARAMETER (e.g., Cells, Incubation, Reagent, etc.); VALUE and DESCRIPTION. 1. Cells. Add 500-1,000 cells in 4 uL in growth media (DMEM High Glucose, No Phenol Red media + 10% heat-inactivated FBS + 1% Pen/Strep supplemented media) per well into Greiner 1536-well white/solid bottom high base, TC-treated plates. 2. Compounds. Library compounds and controls added at 23nL per well, transferred by Pin Tool. 3. Incubation. Incubate plates at 37C, 5% CO2, 95% RH for 24 h. 4. Reagent. Add 3uL CellTiter-Glo per well of Greiner 1536-well plates. 5. Incubation. Incubate plates at room temperature for 15 min., protect from light. 6. Detector. Luminescence measured using CCD-based camera (Viewlux). NOTES (numbers refer to Sequence numbers above; values are from representative experiments) 6. Luminescence Read: Clear filter; Exposure = 1 sec, Gain = High, Speed = Slow, Binning = 2X REFERENCES: 1. Inglese J, Shamu CE and Guy RK, Reporting data from high throughput screening of small molecule libraries, Nature Chemical Biology, 2007, 3(8): 438-441. doi.org/10.1038/nchembio0807-438 2. Yasgar A, Shinn P, Jadhav A, Auld DS, Michael S, Zheng W, Austin CP, Inglese J and Simeonov A, Compound Management for Quantitative High-Throughput Screening. J. Assoc. Lab. Auto., 2008, 13: 79-89. doi: 10.1016/j.jala.2007.12.004
row,Compound,Potency
1,COc1ccccc1CNC(=O)CSc1nnc(C)c2c(C)n(-c3ccccc3)nc12,inactive
2,CCS(=O)(=O)c1ncc(Cl)c(C(=O)Nc2c(C(=O)c3ccc(C)cc3)oc3ccccc23)n1,inactive
3,COC(=O)c1ccccc1NC(=O)c1nc(S(=O)(=O)Cc2cccc(C)c2)ncc1Cl,inactive
4,Cc1cc(NC(=O)C2CCCN(S(=O)(=O)c3cccc4nonc34)C2)ccc1Br (configuration not stated),inactive
5,Cc1ccc(NC(=O)N2CCc3cc(S(=O)(=O)N4CCC(C)CC4)ccc32)cc1F,inactive
6,CCN(CC)c1ccc(NC(=O)C2COc3ccc(OC)cc3C2)c(C)c1 (configuration not stated),inactive
7,Cc1ccccc1S(=O)(=O)Cc1ccc(C(=O)N2CCN(c3cccc(Cl)c3)CC2)o1,inactive
